MT1-MMP txn act: MT1-MMP promoter transcription activation. activation factor at 10 µM. HT1080 MT1-MMP promoter luciferase reporter, luminescence, overnight; stronger effect = higher value. hit rate 0.16% among 86,000;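 active = activation factor of at least 2 for MT1-MMP transcription at 10 µM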
Smad3 inh: inhibitors of human Smad3 transcription factor binding | P84022 | TR-FRET Smad3/Dy647-FoxH1 peptide binding, europium anti-His | inhibition, % at 25 µM | hit rate 0.29% among 88,000 | AID 630;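 active = compounds that reduce the energy-transfer binding signal between the protein and its labelled peptide by more than half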
Target sequence (P84022 whole entry, looked up): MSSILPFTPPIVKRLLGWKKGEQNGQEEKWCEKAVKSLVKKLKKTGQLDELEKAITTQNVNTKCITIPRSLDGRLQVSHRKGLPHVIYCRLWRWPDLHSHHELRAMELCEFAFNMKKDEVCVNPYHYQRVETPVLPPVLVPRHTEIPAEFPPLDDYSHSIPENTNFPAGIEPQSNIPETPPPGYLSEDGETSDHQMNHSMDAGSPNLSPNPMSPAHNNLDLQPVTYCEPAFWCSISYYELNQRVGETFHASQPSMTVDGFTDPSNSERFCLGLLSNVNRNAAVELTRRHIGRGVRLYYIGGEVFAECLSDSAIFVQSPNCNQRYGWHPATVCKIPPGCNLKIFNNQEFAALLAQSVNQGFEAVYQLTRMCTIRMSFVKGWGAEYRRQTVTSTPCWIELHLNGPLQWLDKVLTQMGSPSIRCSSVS
Measles CPE: protection of cells from measles virus | Measles virus-infected cells, CPE protection, absorbance | protection (pct of control), % at 4 µM | hit rate 1.5% among 140,000 | AID 841; in the data active = protection mostly above about 24%, no sharp cut-off; inactive = mostly below about 26%
Numbers stand for hits; n = inactive; x = no result shown; [ ] = dose if it differs, or a comment. Compounds with a hit are over-represented: about 1.7% of the library has one in this group of screens.

SMILES	MT1-MMP txn act	Smad3 inh	Measles CPE
Fc1ccc(-c2nnn(Cc3nc4ccccc4s3)n2)cc1	n	n	46.3
CC1CC(=O)c2cnc(NCC3CCCO3)nc2C1 (stereo not given)	n	n	n
CN(C)c1ccc(C(=O)C(O)c2ccccc2)cc1 (stereo not given)	n	n	n
COc1cc(NS(=O)(=O)c2ccc(N/C=C\C(=O)c3ccc(F)cc3)cc2)nc(OC)n1	x	x	n
N#CCCn1cnc2c(=S)nc[nH]c21	n	n	n
CN(C)CCNc1nc2c(c(=O)n(C)c(=O)n2C)n1C	x	n	x
C=CCSc1nnc(NC(=O)c2nc(SCC)ncc2Cl)s1	n	n	n
CC(C)n1c(SCC(=O)NCc2ccco2)nc2c1c(=O)n(C)c(=O)n2C	n	n	n
COc1cccc(C2=NOC(C(=O)NCc3ccccc3)C2)c1 (stereo not given)	n	n	23
O=S(=O)(O)c1cc(S(=O)(=O)O)c2c(N=Nc3cccc4ccccc34)c(O)ccc2c1	x	85	x
CSCCC(=O)N1C(C)CCCC1C(=O)O (stereo not given)	n	n	26
O=C(Oc1ccccc1)c1cccc2cccnc12	n	n	48
Cc1c(NC(=O)C(C)OC(=O)c2c3c(nc4ccccc24)CCC3)c(=O)n(-c2ccccc2)n1C (stereo not given)	x	x	n
Cc1sc(NC(=O)c2ccc(Br)s2)c(C(N)=O)c1C	n	n	n
CN(C)C(=O)c1ccc2c(c1[N+](=O)[O-])C(=O)c1ccccc1C2=O	x	x	n
O=C(NN1CCOCC1)c1cc(S(=O)(=O)Nc2cccc(C(F)(F)F)c2)ccc1Cl	x	x	n
N=C(N)CCNC(=O)[C@@H]1CCC(N)=N1	x	n	x
Br/C(=N\Nc1nn[nH]n1)c1ccncc1	x	n	x
O=C(COC(=O)CNS(=O)(=O)c1cccc(Br)c1)Nc1ccccc1Sc1ccccc1	x	x	n
CCCn1c(CN(C)Cc2ccccc2)nc2c1c(=O)n(C)c(=O)n2C	n	n	n
Cc1cc(C)nc(SCc2nnc(SCC(=O)Nc3nccs3)n2Cc2ccco2)n1	n	n	41
COC(=O)C1CCN(C(=O)c2sc3nc(-c4ccc(F)cc4)cn3c2C)CC1	n	n	39.4
Cc1cc(C)n(C(=O)C(C)N2C(=O)c3ccccc3C2=O)n1 (stereo not given)	n	n	39
O=S(=O)(C[C@H](O)C(Cl)(Cl)Cl)NNc1ccccc1	x	n	x
CCc1nnc(NC(=O)CSc2nc3c(cc2C#N)CCC3)s1	n	n	n
SMILES	MT1-MMP txn act	Smad3 inh	Measles CPE
Cc1ccc(NC(=O)CCC(=O)NNC(=O)c2ccco2)c(C)c1	x	x	25
COc1ccc(-c2nc(NC(=O)CSc3nnc4ccccn34)ns2)cc1	x	x	n
COc1ccc(CNC(=O)C2CC(c3ccccc3[N+](=O)[O-])=NO2)cc1 (stereo not given)	x	x	36
O=C(NC(c1ccccc1)c1c(O)ccc2ccccc12)c1ccccc1Cl (stereo not given)	x	x	n
Cc1c(NC(=O)C23CC4CC(CC(C)(C4)C2)C3)c(=O)n(-c2ccccc2)n1C	2	n	n
O=C(OCC(=O)N1CCN(C(=O)c2ccco2)CC1)C1=COCCO1	n	n	23
Cc1nn(-c2ccccc2)c(Cl)c1/C=N/NC(=O)c1cccnc1	x	x	44
CN(C)S(=O)(=O)c1cccn1-c1ncc(C(F)(F)F)cc1Cl	n	n	43
CC(C)CCn1c(Cl)nc2c1c(=O)n(C)c(=O)n2C	n	n	n
Cc1cccc(Cl)c1OCCCCn1ccnc1	n	n	n
CCCCOc1ccc(Cl)cc1CSc1n[nH]c(C)n1	n	n	n
CSc1ncc(Cl)c(C(=O)Nc2nnc(SC/C=C/c3ccccc3)s2)n1	n	n	51
N#Cc1cc2c(nc1SCC(N)=O)CCCCC2	n	n	n
CC(NS(=O)(=O)c1ccc(CCC(=O)NCc2ccco2)cc1)c1ccccc1 (stereo not given)	x	x	n
CCOC(=O)C1=C(C)N(CCCC(=O)O)C(=O)NC1c1cccs1 (stereo not given)	n	x	x
C[C@H](NCCN(C)C)[C@@H]1CC[C@@H]2[C@H]3CCc4cc(O)ccc4[C@@H]3CC[C@]21C	x	n	x
O=[N+]([O-])c1ccc(NC2CCCC2)cc1	x	x	n
CCCN(CCC)S(=O)(=O)c1ccc(C(=O)N2CCCc3ccccc32)cc1	n	n	n
O=C(Nc1ccc(Br)cc1)c1cccn1-c1ncc(C(F)(F)F)cc1Cl	x	x	n
Cc1nn(CCC(=O)NNC(=S)NCC(C)C)c(C)c1Br	x	x	33
Cc1ccc(CN2CC34C=CC(O3)C(C(=O)NCc3ccco3)C4C2=O)cc1 (stereo not given)	n	x	30
COc1ccc(NC(=S)NNC(=O)Cn2nc(C(F)F)cc2C(F)F)cc1	x	x	n
N#Cc1cc2c(nc1SCC(=O)Nc1nccs1)CCCCC2	x	n	34
O=c1[nH]c(=O)n(Cc2ccco2)c2c1C(C(F)(F)F)(C(F)(F)F)N=C(Cc1ccccc1)N2	n	n	n
Oc1c(Br)cc(Br)cc1CN(Cc1cc(Br)cc(Br)c1O)C1CCCCC1	x	n	x
SMILES	MT1-MMP txn act	Smad3 inh	Measles CPE
CC(C)CC(=O)NNC(=O)C(C)C	x	x	n
COc1cccc2c(=O)n(CC(=O)Nc3ccc(F)cc3F)ccc12	x	n	n
O=C(OCC(=O)N1CCN(c2ccccc2)CC1)C1=COCCO1	n	n	n
O=C(O)[C@H](Cc1ccc(O)c([N+](=O)[O-])c1)N1C(=O)c2ccccc2C1=O	x	n	x
O=C(N/N=C/c1c[nH]c2ccc(Br)cc12)c1ccncc1	x	x	29
O=C(c1ccc(CNS(=O)(=O)c2ccccc2)cc1)N1CCN(Cc2ccccc2)CC1	n	n	28
NC[C@H]1O[C@H](n2cnc3c(=O)[nH]c(N)nc32)[C@@H](O)[C@@H]1O	x	n	x
OCCNCCCCOc1ccc(OCc2ccccc2)cc1	x	x	n
O=C1OC2(c3ccc(O)cc3Oc3cc(O)ccc32)c2c1c(-c1ccccc1)c(-c1ccccc1)c(-c1ccccc1)c2-c1ccccc1	x	n	x
O=C1c2ccccc2-c2cc([N+](=O)[O-])c([N+](=O)[O-])cc21	x	52.2	x
CCOc1ccc(-n2c(SCC(=O)Nc3ccc4c(c3)OCO4)nc3ccccc3c2=O)cc1	n	n	45.4
Cc1ccc(N2C(=O)CC(NNc3nc4ccccc4s3)C2=O)cc1 (stereo not given)	x	x	47.8
Cn1c(=O)[nH]c(=O)c2c1nc(N1CCCCCC1)n2CCN1CCCCCC1	n	n	39
CC1CCC(NC(=O)CN2C(=O)COc3ccc(S(=O)(=O)N4CCCC4)cc32)CC1 (stereo not given)	x	x	n
CCOC(=O)C1=C(CC)OC(N)=C(C#N)C1c1ccc(NC(C)=O)cc1 (stereo not given)	x	x	31
O=C(O)c1ccc2c(c1C(=O)O)C(=O)OC2(c1ccc(O)cc1)c1ccc(O)cc1	x	78	x
OCCNc1ncnc2c1ncn2[C@H]1O[C@@H](CO)[C@H](O)[C@H]1O	x	n	x
Cc1csc(=N)n1CC(=O)N1CCc2ccccc21	n	n	26
COc1ccc(C2=NC(c3ccccc3)CO2)cc1 (stereo not given)	x	x	n
COc1ccccc1-c1cc(C(=O)NCCc2ccccc2)no1	n	n	n
O=c1[nH]c(NC2CCCCC2)c([N+](=O)[O-])c(=O)[nH]1	x	x	28
CCOc1cc(CNc2ccc(CNc3ncn[nH]3)cc2)ccc1OCc1ccccc1	x	x	n
Clc1ccc(-c2nnn(Cc3nc4ccccc4s3)n2)cc1	n	n	n
CCN(CC)CCOC(=O)c1c(C)oc2ccc(O)cc12	n	n	n
CCn1c(COc2ccccc2)nnc1SCC(=O)C(C)(C)C	n	59[fluorescence artefact?]	n
O=C(NNC(=O)c1cc(OCC(F)(F)F)ccc1OCC(F)(F)F)c1cccc(C(F)(F)F)c1	x	x	78
